Reference: PubChem BioAssay (NCI)
This is part of a sample that, as a whole, favours compounds with a hit. Of some 83,000 tested, about 20% had one in any assay.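 Percent growth is the endpoint: 0 to 100 indicates growth inhibition (40 means 60% inhibition), 0 means no net growth, and negative values indicate cell death.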 Active and inactive are the calls of the source. How the source made its calls: active means growth percent below 10; inactive means the rest.

Assays:
Assay in all cases: NCI-60 one-dose screen, 48 h (100 = growth as untreated, 0 = no growth, -100 = all killed)
Details in all cases: 10 µM unless noted
[1] = system: RPMI-8226 leukemia
[2] = system: OVCAR-8 ovarian
[3] = system: OVCAR-5 ovarian
[4] = system: OVCAR-4 ovarian
[5] = system: SK-OV-3 ovarian
[6] = system: OVCAR-3 ovarian
[7] = system: HS 578T breast
[8] = system: NCI/ADR-RES ovarian
[9] = system: T-47D breast
[10] = system: IGROV1 ovarian

Measured: growth

C[C@]12CC[C@@H]3c4ccc(O)c([N+](=O)[O-])c4CC[C@H]3[C@@H]1CC[C@@H]2NS(=O)(=O)c1ccc(C(F)(F)F)cc1
inactive: [1] 15.6% | [2] 26.9% | [3] 80.8% | [4] 31% | [5] 74.2% | [6] 23.2% | [7] 52.7% | [8] 27.7% | [9] 18.6%

Cc1cc(NC(=O)Nc2cccc3ccccc23)no1
inactive: [1] 102% | [2] 105% | [3] 98.9% | [4] 103% | [5] 103% | [7] 107% | [8] 103% | [9] 87.6%

Cn1cc(-c2csc(-c3c[nH]c4ncccc34)n2)c2cc(Br)cnc21
active: [4] -34.6% | [5] 0.893%
inactive: [1] 61.8% | [2] 22.4% | [3] 82.3% | [8] 29.2% | [9] 20.7%

CC(=O)Nc1ccc2c(c1)Cc1c(F)c(F)c(F)c(F)c1-2
inactive: [1] 22.5% | [2] 79.6% | [3] 44.1% | [4] 85.7% | [5] 113% | [6] 105% | [7] 96.6% | [9] 85.6%
active: [8] -39.9%

CCN1C[C@@H](C)n2c(c(O)c3c(=O)n(Cc4ccc(F)c(Cl)c4)nc(C(=O)NC)c32)C1=O
inactive: [1] 19.4% | [2] 22% | [3] 88.6% | [4] 80.2% | [5] 43.5% | [6] 38.1% | [7] 16.7% | [8] 15.3% | [9] 27%

Nc1nc2ncc(CCNc3ccc(C(=O)NC(CCC(=O)O)C(=O)O)cc3)nc2c(=O)[nH]1 (stereo unspecified)
inactive: [1] 112% | [2] 108% | [3] 90.1% | [4] 104% | [5] 110% | [7] 101% | [9] 115%
active: [8] -2.15%

CC(NC(=O)C(C)Oc1ccc(Cl)cc1Cl)C(=O)O (stereo unspecified)
inactive: [1] 125% | [2] 107% | [3] 95.7% | [5] 102% | [10] 84.8% | [8] 96.7% | [9] 108%

CCN(CC)c1ccc(N=Nc2cc(Cl)ccc2Cl)c(NC(=O)CCC(=O)O)c1
inactive: [1] 97.6% | [2] 89.2% | [3] 92.5% | [5] 97.5% | [10] 92.2% | [6] 96.8% | [7] 95.1% | [8] 95.5% | [9] 90.2%

Nc1ncc(-c2cnn(C3CCNCC3)c2)cc1-c1nc2cc(Cl)ccc2o1
active: [1] -81% | [2] -52.5% | [3] -81.2% | [4] -83.1% | [5] -81.5% | [6] -100% | [7] -68.4% | [8] -50.5% | [9] -77.4%

O=C(/C=C/c1ccc(Cl)cc1)c1ccccc1
active: [1] 1.52%
inactive: [2] 97.5% | [3] 99.5% | [4] 107% | [5] 126% | [6] 101% | [7] 126% | [8] 107% | [9] 92.4%

CCS(=O)(=O)OCCCl
active: [8] -5.43%
inactive: [1] 120% | [2] 103% | [3] 80.8% | [4] 100% | [5] 87.4% | [7] 104% | [9] 102%

O=C(c1ccccc1)c1ccccc1Cl
inactive: [1] 88.5% | [2] 108% | [3] 104% | [5] 108% | [10] 106% | [6] 106% | [7] 102% | [8] 105% | [9] 98.9%

Oc1[nH]c2ccc(Cl)cc2c1/C=c1/ccc2c(c1)N=C(c1ccc(C(F)(F)F)cc1)N=2
inactive: [1] 69% | [2] 67.6% | [3] 76.2% | [4] 59.5% | [5] 84.4% | [6] 32.3% | [7] 74% | [8] 62.7% | [9] 60.5%

COc1ccc(-c2c(N)noc2-c2cc(OC)c3c(c2)OCCO3)cc1
inactive: [1] 16% | [2] 24.3% | [3] 36.5% | [10] 24.8% | [7] 25.9% | [9] 63.7%
active: [5] 8.57% | [6] -24.2% | [8] -5.69%

COc1cccc(C2C(C#N)=C(N)Oc3cc(OC)ccc32)c1 (stereo unspecified)
inactive: [3] 34.4% | [4] 59.3% | [7] 11.3% | [9] 55.8%
active: [1] 9.12% | [2] 3.88% | [5] 3.13% | [6] -28.9% | [8] 3.99%

CCOC(=O)/C=C(/C)Sc1cc(O)c2ccccc2c1O
active: [5] 6.27% | [7] -28.2%
inactive: [1] 40.7% | [2] 24.3% | [3] 93% | [4] 51.1% | [6] 13.4% | [8] 21.6% | [9] 36.8%

CC(C)(C)c1ccc(C(O)CCCN2CCC(C(O)(c3ccccc3)c3ccccc3)CC2)cc1 (stereo unspecified)
active: [1] -38.8% | [2] -38.5% | [3] -20.7% | [5] -48.9% | [6] -83.9% | [7] -45.3% | [8] -46.6% | [9] -69.3%
inactive: [10] 34.7%
